For 38 compounds, outcome results are on record in PubChem BioAssay AID493194 (Broad Institute, 2011).

Entries with a potency or affinity are not part of this list. Records with an inconclusive call do not appear. Activity calls are given as the source filed them.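 The calls were made as follows: active = a valid curve of falling signal whose half-effect concentration is at most ten times the top tested dose; inconclusive = flat curve at 30 to 70% inhibition, or poor fit; inactive = signal rise, flat within 30%, or potency beyond limit.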

For the assay, the target named is Scavenger receptor class B member 1 (Mus musculus) (UniProt Q61009). The experiment in a line: inhibitors of SR-BI mediated HDL lipid uptake, dose response, ldlA[mSR-BI] cells, fluorescence, cherry pick (AID 493194).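 Also: CHO cells lacking LDL receptor and overexpressing mouse SR-BI; cellular uptake of fluorescently labeled HDL measured as cell fluorescence.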 Particulars: CHO ldlA[mSR-BI] DiI-HDL uptake fluorescence, 3 h; series mostly up to 35 µM.
Scavenger receptor class B member 1 (Mus musculus), sequence (Q61009 whole entry, looked up): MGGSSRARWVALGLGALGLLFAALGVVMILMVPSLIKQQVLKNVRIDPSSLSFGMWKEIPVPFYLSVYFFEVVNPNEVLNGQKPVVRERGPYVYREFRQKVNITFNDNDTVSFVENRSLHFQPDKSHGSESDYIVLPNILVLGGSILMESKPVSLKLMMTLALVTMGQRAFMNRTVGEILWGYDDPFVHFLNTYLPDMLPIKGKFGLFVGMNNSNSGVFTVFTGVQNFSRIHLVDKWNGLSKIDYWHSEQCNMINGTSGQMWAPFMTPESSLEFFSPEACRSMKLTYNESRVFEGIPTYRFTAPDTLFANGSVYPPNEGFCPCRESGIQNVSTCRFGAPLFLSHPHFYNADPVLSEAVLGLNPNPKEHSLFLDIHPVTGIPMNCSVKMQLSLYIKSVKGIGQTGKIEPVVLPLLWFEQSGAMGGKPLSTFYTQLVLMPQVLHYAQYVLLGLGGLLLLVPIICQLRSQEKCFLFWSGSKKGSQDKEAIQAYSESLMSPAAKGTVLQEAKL
As for `CC(C)C(C(=O)OCC(=O)c1ccc2c(c1)NC(=O)CO2)N1C(=O)c2ccccc2C1=O` (stereo not drawn), the compound was classed as inactive.

With `Cc1ccccc1-c1cc(C(=O)NCc2cccc(Br)c2)nn1CC1CC(c2cccc([N+](=O)[O-])c2)=NO1` (stereo not drawn), the call was inactive.

For `Cc1cc2oc(=O)cc(-c3ccccc3)c2c(C)c1-c1ccc(C(F)(F)F)cc1`, the compound was classed as inactive. `CCCCC(=O)Nc1nc(C)c(-c2csc(Nc3ccc(Cl)cc3)n2)s1`: the outcome was inactive. Next, `Oc1csc(Cc2nc(-c3ccc4ccccc4c3)cs2)n1`: “inactive”; `COc1cccc(-c2csc(N3CCN(C(=S)Nc4cccc(Cl)c4)CC3)n2)c1`: “inactive”; `Cc1ccc(-c2nnc(N3CCC(C)CC3)c3ccccc23)cc1C`: “inactive”. Take `CCOC(=O)C1CCN(C(=O)Cn2nc(C)n3nc(-c4ccc(OC)cc4)cc3c2=O)CC1`: the call was inactive. Regarding `COCCCNc1nc2c(-c3cccc(C)c3)nnn2c2ccccc12`, the result was inactive.

Turning to `CN(C(=O)COn1nnc2ccc(S(=O)(=O)N3CCOCC3)cc21)c1ccccc1`, the result was inactive. For the compound `COc1cc(OC)cc(C(=O)N[C@H](C(=O)Nc2nc(-c3cc(OC)ccc3OC)cs2)C(C)C)c1`, the compound was called inactive. Next, `CS(=O)(=O)N1CCc2cc(-c3csc(NC(=O)Cc4ccccc4)n3)ccc21`: “inactive”; `Cn1c(CCN2CCN(c3ccccn3)CC2)nc2cc(NS(=O)(=O)c3ccc(Cl)cc3)ccc21`: “inactive”. The result for `CNc1nc(-c2ccc3c(c2)CCN3C(=O)CC(C)(C)C)c(C)s1` reads “inactive”. As for `COc1ccccc1NC(=O)CN1CCN(CC(=O)Nc2ccc(C)c(F)c2)CC1`, the result was inactive.

`C=CCOC(=O)c1[nH]c2c(c1C)C(=O)CC(c1cc(OC)c(OC)c(OC)c1)C2` (stereo not drawn): the compound was called inactive.

Turning to `Cc1c(C(=O)N2CC3(CC(c4cccc(NC(=O)CC(c5ccccc5)c5ccccc5)c4)=NO3)C[C@@H]2C(N)=O)cc([N+](=O)[O-])cc1[N+](=O)[O-]` (stereo partly drawn), the call was inactive. `N#Cc1ccc(Nc2nc(-c3ccc(O)cc3O)cs2)cc1C(F)(F)F`: the outcome was inactive. Take `CC(C)C(=O)Nc1nc(-c2ccc3c(c2)CCN3C(=O)C2CC2)cs1`: the result was inactive. Consider `O=C(Nc1ccn(Cc2c(F)c(F)c(F)c(F)c2F)n1)c1ccc(COc2ccccc2Cl)cc1`, for which the result was inactive. The result for `O=C(NCCn1cc(SCC(=O)N2CCOCC2)c2ccccc21)c1c(F)cccc1F` reads “inactive”. Next, `CC(C)C(=O)N1CCc2cc(-c3csc(N)n3)ccc21`: “inactive”; `COc1cc(/C=C\C(=O)NCc2ccc3c(c2)cc(C)n3C)cc(OC)c1OC`: “inactive”; `COc1ccc(-c2cc(C(F)(F)F)nc(SCCC(=O)N3CCN4CCCC4C3)n2)cc1` (stereo not drawn): “inactive”. Regarding `CC(=O)Nc1c(I)c(C(=O)N[C@H]2C(O)O[C@H](CO)[C@@H](O)[C@@H]2O)c(I)c(N(C)C(C)=O)c1I` (stereo partly drawn), the result was inactive.

Regarding `CS(=O)(=O)N1CCc2cc(C(=O)Nc3cccc([N+](=O)[O-])c3)ccc21`, the outcome was inactive. As for `O=C(NCc1ccccc1Cl)C1CCN(C(=O)c2sccc2-n2cccc2)CC1`, the compound was classed as inactive. With `COCCNC(=O)c1ccc(CS(=O)(=O)c2cccc(C(F)(F)F)c2)o1`, the call was inactive. For `Cc1cc(C)nc(N2CCC(C(=O)N3CCN(c4cc(Cl)ccc4C)CC3)CC2)n1`, the compound was classed as inactive. For the compound `COC(=O)c1[nH]c2c(c1C)C(=O)CC(c1cccs1)C2` (stereo not drawn), the compound was called inactive. With `CC(=O)Nc1ccc(S(=O)(=O)N2CCC(C(=O)NCCC(=O)NCc3ccccc3)CC2)cc1`, the compound was classed as inactive. Take `COc1ccc(OCC(O)Cn2c(Nc3cccc(C)c3)nc3c2c(=O)n(C)c(=O)n3C)cc1` (stereo not drawn): the compound was classed as inactive.

On to `O=C(NC1CCCC1)C(c1c[nH]c2ccccc12)N(C(=O)Cn1nnc(-c2ccc(Cl)cc2)n1)c1ccccc1` (stereo not drawn), for which the call was inactive.

Regarding `Cc1nc(NCc2cccnc2)c2c3c(sc2n1)CC(C)CC3` (stereo not drawn), the call was inactive. Take `CCOc1ccc(C(=O)Nc2ccc(S(=O)(=O)N3C[C@@H]4C[C@@H](C3)c3cccc(=O)n3C4)cc2)cc1`: the call was inactive.

Regarding `CCCCNc1c(-c2ccc(-c3ccc(C(C)=O)cc3)c(OC)c2)nc2cnccn12`, the call was inactive. Take `Cc1cc(=O)oc2cc(OCC(=O)N3CCN(C(=O)C4COc5ccccc5O4)CC3)c(Cl)cc12` (stereo not drawn): the compound was called inactive. With `N#Cc1ccc(C(=O)N2CCC3CC2c2cc(-c4ccc(F)cc4)ccc23)cc1` (stereo not drawn), the compound was classed as inactive.
